Results from PubChem BioAssay AID1159580 (chemical genetic matrix, 2015).
In all, about 5,500 compounds went through this assay and about 2,000 (36%) were called active. Roughly 18% stayed inconclusive and do not appear here. Cut-off read from the data, not from the text of the source: active = normalized growth mostly below about 0.91 (no sharp cut-off); inconclusive = no clear call, values can overlap the other calls; inactive = mostly above about 0.92. This is one part of the list.

Test: chemical genetic growth profiling, strain panel (AID 1159580);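 note: tested at 20 µM; growth read once vehicle control cultures reached saturation at 30 °C; 1 = growth at the plate median or of vehicle wells; lower values mean less growth of the strain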
Conditions: S. cerevisiae deletion strains, growth OD

Measured: normalized growth

O=[N+]([O-])O[C@@H]1CO[C@H]2[C@@H]1OC[C@@H]2O
inactive: locus YHR030C, strain SLT2, hits give low values 0.983 | locus YHR079C, strain IRE1, hits give low values 0.991 | locus YJL095W, strain BCK1, hits give low values 1 | locus YJR066W, strain TOR1, hits give low values 0.955 | locus YLR113W, strain HOG1, hits give low values 0.999 | locus YNL183C, strain NPR1, hits give low values 0.932 | locus YOR231W, strain MKK1, hits give low values 0.981 | locus YPL256C, strain CLN2, hits give low values 0.966
